An excerpt weighted towards active compounds, which were near 21% of everything screened.
Sm TGR block = inhibitors of Schistosoma mansoni thioredoxin glutathione reductase; Q962Y6; purified TGR, DTNB reduction, TNB absorbance 405 nm; Potency, µM (top dose mostly 114 µM), without a hit: top-dose activity change, negative = inhibition, usual class: inhibitors; 360,000 compounds, 3% hits; AID 485364; further: potency means the concentration at half of the fitted maximal effect; on the % scale 0 is the no-effect control and ±100 the full control effect; nearly all actives have a fitted effect of over 60% in size
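TGR 20 nM + NADPH 100 uM (dispensed conc.), cpd preinc 15 min RT; start with NADPH (500 uM addition) then DTNB (15 mM addition). Kinetic TNB absorbance, 405 nm filter. Four-parameter Hill fit across titration.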
Cycloheximide cs = counter-screen hit for Shiga toxin inhibitors, cycloheximide | 300,000 compounds, 12% hits | cell reporter, cycloheximide protein synthesis inhibition counterscreen | max response, % | AID 2314; in the data active means max response mostly above about 13%, no sharp cut-off; inactive means mostly below about 14%; further: read at 38.3 µM for the half of the compounds with a filed dose; 0% is about no effect
NS1 function inh = inhibitors of influenza NS1 protein function; Potency, µM (doses to about 46.1 µM), without a hit: at the top dose activity, positive = more growth; 270,000 compounds, 0.4% hits; AID 2326; calls by dose curve; further: potency means the concentration at half of the fitted maximal effect; actives are rising curves; nearly all actives have a fitted effect of over 50% in size
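Recovery from NS1-induced slow growth read by OD600 in budding yeast switched to galactose assay medium (pH 6.0, -URA) at 1:100 dilution. Compound 23 nl per well; the matching strain lacking NS1 serves as control.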
Pf growth 48h = inhibits P. falciparum growth in the first generation, 48 h; Potency, µM (titrated, usually from 28.7 µM), inactives show at the top dose activity change, negative = inhibition, actives largely listed as inhibitors; 310,000 compounds, 5.9% hits; P. falciparum luciferase growth in erythrocytes, 48 h; AID 504832; further: potency means the concentration at half of the fitted maximal effect; on the % scale 0 is the no-effect control and ±100 the full control effect
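Here the parasites carry a stable luciferase gene and grow inside erythrocytes in Albumax-based RPMI medium with compound for one erythrocytic cycle. Activity is scored as loss of luminescent signal.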
Pf growth 96h = P. falciparum growth inhibition at 96 hours. AID 504834. P. falciparum luciferase reporter growth, 96 h. 320,000 compounds, 6.9% hits. Potency, µM (series often up to 28.7 µM), inactives show at the highest dose activity change, negative = inhibition, hits mostly inhibitors; further: potency means the concentration at half of the fitted maximal effect; on the % scale 0 is the no-effect control and ±100 the full control effect
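Infected RBCs, 2% Hct / 0.05% parasitemia final; luciferase-reporter P. falciparum; cpd 96 h, 37 C, 5% CO2; luciferase detection reagent; luminescence.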
Shiga inhibitor = Shiga toxin inhibition; Vero cells, Shiga toxin protein synthesis inhibition reporter; inhibition, % at 38.7 µM; 290,000 compounds, 9.2% hits; AID 2315; in the data active means inhibition mostly above about 28%, no sharp cut-off; inactive means mostly below about 43%; further: 0% is about no effect
The depositor's hits bear a star; ? = inconclusive; · = no result given; [ ] = dose if it differs, or a comment. Unless noted, the call rests on the fitted dose curve; in most records, active means well fitted curve in the direction sought with a large enough effect; inconclusive means small, poorly fitted or top-dose-only effect, or another doubt; inactive means no such curve, though single readings can be large; an effect the other way counts as inactive or inconclusive.

SMILES	Sm TGR block	Cycloheximide cs	NS1 function inh	Pf growth 48h	Pf growth 96h	Shiga inhibitor
C=CCN(C(=O)c1oc2c(Cl)cc(C)cc2c1C)C1CCS(=O)(=O)C1 (configuration not stated)	0%	60*	-35%	12%	-12%	60*
CC1=C/C(=N\NC(=S)NCCc2ccccc2)CC(C)(C)C1	3%	23*	-5%	24%	-31%[5.75 µM]	82*
COc1ccc(Br)cc1/C=N/n1nnnc1N	29%	-9	13%	9%	-2%	-10
COc1ccc(Br)cc1/C=N/NC(=O)c1nc(-c2ccccc2)n2c1CCCCC2	-19%	-2	5%	·	7.4µM*	-1
Cc1ccc(CNC(=O)C(=O)NCC(c2ccc3c(c2)OCO3)N2CCOCC2)cc1 (configuration not stated)	7%	·	·	·	·	·
COc1ccc(NC(=O)CN(C)C(=O)/C=C/c2cn(-c3ccccc3)nc2-c2ccc(C)cc2)cc1	-4%	·	·	9.3µM*	13µM*	·
COc1ccc(C(CC(=O)N2CCCC(C)C2)c2c(OC)cc(OC)c3c(-c4ccccc4)cc(=O)oc23)cc1 (configuration not stated)	?	-2	5%	9.3µM*	12µM*	-5
CC1C(=O)N2CCCc3cc(NC(=O)C(=O)NCCc4c[nH]c5ccccc45)cc1c32 (configuration not stated)	-3%	·	·	1.5µM*	4.1µM*	·
O=C(CN1CCN(C(=O)CCC(=O)N2CCC(c3ccccc3)=N2)CC1)Nc1ccc(F)cc1	-10%	·	·	10%	-24%	·
O=C(Nc1cn(-c2ccccc2)nc1-c1cccs1)c1ccco1	-17%	18*	-15%	25%	43%	92*
COc1cccc(CN2CC(C(=O)NCCn3ccc(C)n3)CCC2=O)c1 (configuration not stated)	?	9	-4%	0%	?	-8
O=c1c2cc(N3CCOCC3)ccc2[nH]c(=S)n1Cc1ccc(Cl)cc1	0%	76*	16%	·	-56%	40*
COc1ccc(C)cc1NC(=O)c1ccc(OC(F)F)cc1	1%	-1	-5%	19%	-19%	11
COc1cc(/C=N/NC(=O)c2csc3c2CCCC3)cc(OC)c1O	2%	-3	-24%	2%	-19%	17*
COc1cccc(C(=O)/C=C/Nc2ccc(S(=O)(=O)Nc3ccc(C(C)=O)cc3)cc2)c1	?	51*	5%	10µM*	13µM*	91*
C/C(=N/NC(=O)C(C)n1nc(C)c([N+](=O)[O-])c1C)c1ccc(OCC(N)=O)cc1 (configuration not stated)	11%	-2	-3%	-9%	?	15
COc1ccc(OC(C)C(=O)NC(C)c2ccccc2)cc1 (configuration not stated)	-12%	-1	-6%	15%	?	19
CC1=CC(C)(C)Nc2ccc(OC(=O)c3cccnc3)cc21	-14%	27*	-8%	5.2µM*	·	94*
OC(CNc1nc2ccccc2s1)c1ccccc1 (configuration not stated)	1%	22	-1%	13µM*	-29%	49
Cc1nn(-c2ccccc2)c(C)c1C(=O)OCC(=O)NCc1ccco1	18µM*	13	-5%	-1%	24%	26
CNC(=O)COc1coc(CN2CCN(Cc3ccccc3)CC2)cc1=O	-5%	-3	7%	15%	-4%	-8
Cc1ccc(N2C(=O)C3C4C=CC(CNC(=S)N5CCN(c6ccccn6)CC5)(O4)C3C2=O)cc1 (configuration not stated)	2.8µM*	-1	·	?	8%	40
COc1ccc(C(CCN2CCOCC2)c2c(OC)cc(OC)c3c(C)cc(=O)oc23)cc1 (configuration not stated)	0%	-6	2%	?	?	-10
Cc1nnc(SCC(=O)Nc2cccc(S(=O)(=O)N3CCCCC3)c2)s1	0%	·	·	-9%	?	·
CCC(=O)N1CCc2cc(S(=O)(=O)Nc3cc(C)ccc3OC)ccc21	-2%	·	·	·	·	·
SMILES	Sm TGR block	Cycloheximide cs	NS1 function inh	Pf growth 48h	Pf growth 96h	Shiga inhibitor
Cc1cc(=O)n2nc(N3CCCC(C(=O)NC4CCCCC4C)C3)sc2n1 (configuration not stated)	7%	8	4%	-9%	-10%	2
COc1ccc(NC(=O)CN(C)C(=O)CCSc2ccc(C)cc2)cc1	-4%	·	·	?	?	·
CCCc1ncc(CN2CCCC(C(=O)Nc3ccc(-c4cccc(OC)c4)cc3)C2)cn1 (configuration not stated)	3%	20*	7%	?	?	15
FC(F)(F)c1cccc(NC(=S)Nc2ccc(Cl)cc2Cl)c1	22µM*	-4	-55%	?	?	-8
O=C(Nc1nnc(-c2ccc(F)cc2)o1)c1ccco1	5%	-2	-50%	-13%	-25%	3
CCC(C)C(NC(=O)OC(C)(C)C)C(=O)NC1COC2CC(n3ccc(NC(C)=O)nc3=O)OC12 (configuration not stated)	·	-7	·	·	·	-5
COc1cccc(OCCNC(=O)c2cc(OC)c(OC)c(OC)c2)c1	-2%	-2	-1%	-4%	10%	-4
CCCOc1ccc(C(=O)ON=C2CCN(C)CC2)cc1	-3%	9	·	12%	28%	46
COc1ccc(CCNC(=O)c2cc3c(s2)-c2ccccc2OC3)cc1OC	7%	·	·	·	·	·
CCOC(=O)c1ccc(C(=O)OCC)nc1	6%	16*	0%	10%	24%	35*
N#CC12C(N)=NC3(OCCO3)C1(C#N)C1=C(CCC1)NC2c1ccccc1 (configuration not stated)	-35%	17*	-9%	30%	37%	25
[O-][N+]1=c2ccc(Nc3ccccc3)cc2=NC12CCCCC2	-19%	51*	-123%	9.3µM*	·	89*
Cc1nc(SCC(=O)NC(=O)NCc2ccco2)nc(C)c1C	40µM*	8	·	?	0%	-2
COc1ccc(CNC(=O)Cn2cccc2C(=O)c2ccccc2)cc1	-10%	34*	5%	34%	7%	40*
Cc1ccc(C)c(SCC(=O)Nc2ccc(C)c(S(=O)(=O)N3CCOCC3)c2)c1	45µM*	·	·	?	?	·
Cc1nc(SCC(=O)c2ccc(F)cc2)c([N+](=O)[O-])[nH]1	3%	3	3%	5%	1.9µM*	-18
O=C(CSc1cccc[n+]1[O-])c1cc2ccccc2o1	17%[11.4 µM]	131*	-198%	·	4.1µM*	140*
COC(=O)[C@@]1(Cc2ccc(OC)cc2)[C@H]2c3cc(C(=O)N(C)C)n(C[C@H](O)CO)c3C[C@H]2CN1C(=O)c1ccccc1	-20%	-3	-22%	?	8.3µM*	-2
CCN(CC)S(=O)(=O)c1cccc(-c2nnc(SCCCC(=O)c3ccccc3)o2)c1	8%	11	-36%	?	?	17
Cc1ccc(-n2nnnc2C(Cl)c2nnnn2-c2ccc(C)cc2)cc1	25µM*	0	-26%	-3%	?	23
CCOC(=O)CN(Cc1cc(OC)cc(N(C)C)c1OC)C(=O)C1CC(CO[Si](C)(C)C(C)(C)C)=CN1C(=O)OC(C)(C)C (configuration not stated)	·	5	·	·	·	-5
CCSc1nnc(NC(=O)Nc2cccc(C)c2)s1	19%	38*	-3%	33%	0%	101*
